Sampled rows, rich in hits. Any-hit rate of the full collection: about 10%.
G9a inh: inhibitors of human histone lysine methyltransferase G9a. Q96KQ7. G9a H3K9 monomethylation, AlphaScreen, 2 h. Potency, µM (titrated, usually from 102 µM), inactives show at the top dose activity, negative = inhibition, most hits filed as inhibitors. 8.8% of 350,000 active. AID 504332; note: potency is the fitted concentration of half-maximal effect; nearly all actives have a fitted effect of over 75% in size
Target sequence (Q96KQ7 913-1193 limits assumed): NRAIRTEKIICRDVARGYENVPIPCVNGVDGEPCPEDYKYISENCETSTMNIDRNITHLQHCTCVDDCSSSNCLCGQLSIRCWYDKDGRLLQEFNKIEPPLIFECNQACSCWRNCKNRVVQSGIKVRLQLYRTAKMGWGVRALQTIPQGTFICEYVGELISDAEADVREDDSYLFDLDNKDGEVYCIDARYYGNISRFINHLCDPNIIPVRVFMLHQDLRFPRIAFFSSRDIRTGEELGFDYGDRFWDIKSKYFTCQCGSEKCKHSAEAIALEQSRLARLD
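Methyltransferase reactions run at room temperature for 2 h (20 nM enzyme, 500 nM biotin-H3K9 peptide, 20 uM SAM) after a 15 min compound preincubation; product detected by AlphaScreen beads and anti-H3K9me1 antibody.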
PLK1 PBD inh: inhibitors of human PLK1 polo-box domain binding. 2.8% of 360,000 active. P53350. Potency, µM, for inactives: max response, negative = inhibition, usual class: inhibitors. Plk1 PBD binding of FITC phosphopeptide, fluorescence polarization; note: potency is the fitted concentration of half-maximal effect; series mostly up to about 57 µM; nearly all actives have a fitted effect of over 65% in size
Sfp PPTase inh: blocks B. subtilis Sfp PPTase activity; AID 1490; Q9F4F7; Potency, µM, inactives show largest response in the series, negative = inhibition, most hits filed as inhibitors; 3.5% of 310,000 active; Biochemical Sfp PPTase activity, qHTS;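 note: the enzyme is Sfp with the accession as filed and its product quenches rhodamine fluorescence; potency is the fitted concentration of half-maximal effect; 0% = enzyme reaction without inhibitor and -100% = no enzyme wells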
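Fluorescence-quenching assay: 15 nM Sfp-PPTase preincubated 15 min at room temperature with compound, then 5 uM rhodamine-CoA and 12.5 uM BHQ-2-labelled YbbR peptide added. Fluorescence (ex 525/em 598 nm) read at start and after 30 min; difference gives rate.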
Mm-Cpn inhibitor: M. maripaludis TRiC chaperonin inhibition; purified Mm-Cpn ATPase, ADP Transcreener TR-FRET; 0.031% of 330,000 active; AID 504842; Potency, µM (doses to about 76.9 µM), for the others: top-dose activity, negative = inhibition, actives largely listed as inhibitors; note: potency is the fitted concentration of half-maximal effect; nearly all actives have a fitted effect of over 80% in size
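Inhibition of chaperonin ATP hydrolysis is measured as reduced ADP production, detected by competitive TR-FRET in which signal falls with ADP. Final enzyme 25 nM and ATP 10 uM, reacted 30 min at 37°C.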
CCT modulator: changes cytosolic chaperonin activity; purified chaperonin ATPase assay, HTRF ADP detection, 30 min; activity change, % (no concentration beside the values), hits read low; 0.3% of 360,000 active; in the data active = activity change below about -30%
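Nucleotide hydrolysis assay: TRiC at 20–40 nM final (set by batch activity) with 10 uM ATP, 30 min at 37 °C, in presence of 76 uM compound. Detection by competitive ADP HTRF, 30 min ambient.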
VDR inhibitor: vitamin D3 receptor (human) inhibition. Potency, µM, without a hit: max response, negative = inhibition, usual class: inhibitors. 0.93% of 400,000 active. P11473. AID 504847. VDR-SRC2-3 peptide fluorescence polarization, 2 h; note: potency is the fitted concentration of half-maximal effect
Target sequence (P11473 whole entry, looked up): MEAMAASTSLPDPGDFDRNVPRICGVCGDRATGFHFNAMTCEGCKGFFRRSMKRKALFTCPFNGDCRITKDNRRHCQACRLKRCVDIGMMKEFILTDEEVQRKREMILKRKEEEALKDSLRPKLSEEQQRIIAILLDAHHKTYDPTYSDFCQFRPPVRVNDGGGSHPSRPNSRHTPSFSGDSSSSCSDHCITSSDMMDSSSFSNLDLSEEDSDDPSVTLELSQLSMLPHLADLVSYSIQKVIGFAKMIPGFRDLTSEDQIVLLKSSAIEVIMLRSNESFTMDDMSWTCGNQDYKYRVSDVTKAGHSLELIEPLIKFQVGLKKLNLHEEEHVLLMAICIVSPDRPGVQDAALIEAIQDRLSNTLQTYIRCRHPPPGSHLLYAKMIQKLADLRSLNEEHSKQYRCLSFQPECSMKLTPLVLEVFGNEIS
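Signal is fluorescence polarization, reporting how far test compounds block the interaction of VDR with the SRC2-3 coregulator peptide after a 2 h room-temperature incubation.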
* marks the source's active call; other numbers are inactive results; ? = inconclusive; nt = no result shown; [ ] = dose if it differs, or a comment. Unless noted, calls come from the whole dose curve; as a rule, active = well fitted curve in the direction sought with a large enough effect; inconclusive = small, poorly fitted or top-dose-only effect, or another doubt; inactive = no such curve, though single readings can be large; an effect the other way counts as inactive or inconclusive. Unless noted, % is set by controls: 0 for no effect and ±100 for the full control effect.

SMILES | G9a inh | PLK1 PBD inh | Sfp PPTase inh | Mm-Cpn inhibitor | CCT modulator | VDR inhibitor
COCCSc1nnc(NS(=O)(=O)c2ccc(F)cc2)s1 | 32µM* | ? | -8% | 0% | 1 | -9%
C/C(CCN1CCCc2nc(C)c(C)cc21)=N\OC[C@@H](O)COCc1ccco1 | nt | nt | 13% | nt | nt | nt
CCn1c(SCC(=O)OC)nnc1-c1ccccc1 | 14µM* | -25% | 18% | -2% | -3 | -9%
CCSC1=C(C#N)C2(CCCC2)C(C#N)=C(N)N1 | 20µM* | 3µM* | ? | -1% | 1 | -28%
COc1ccc(C(=O)O)cc1NC(=S)NC(=O)c1ccc(-c2ccc(Cl)cc2)o1 | 45µM* | ? | ? | -2% | -2 | -12%
CCN(CC)c1ccc(C2C3CCCCC3(O)CCN2C(=O)c2cccs2)cc1 (configuration not stated) | 50µM* | -8% | -13% | -1% | 0 | 5%
COCCNCCCCOc1ccc(C)cc1[N+](=O)[O-] | ? | -9% | -2% | 0% | -3 | -7%
COc1cc(-c2nc(-c3ccccc3)c(-c3cc([N+](=O)[O-])ccc3C)[nH]2)cc(OC)c1OC | 10µM* | -2% | 5% | 0% | 0 | 5%
CC1(C#CC[N+]2(C)CCCCC2)CCC2C(O1)c1ccccc1OC2(C)C (configuration not stated) | 3.2µM* | ? | 56µM* | -1%[15.4 µM] | 4 | -12%
COCCNC(=S)Nc1ccc(N2CCOCC2)c(S(=O)(=O)Nc2ccccc2OC)c1 | -17%[2.33 µM] | 21µM* | nt | 2% | -2 | ?
c1ccc(CN2CCN(CCOCCOc3cccc4ccccc34)CC2)cc1 | nt | -8% | 50µM* | -2% | 1 | 15%
CCc1nc(C(N)=O)c2[nH]c(=O)n(-c3ccc(OC)cc3OC)c2n1 | 79% | 3% | 10% | 0% | -3 | -5%
CC(=O)c1ccc(NC(=S)Nc2ccc(N3CCOCC3)cc2)cc1 | 45µM* | ? | ? | -4% | 2 | -19%
COc1cccc(C(=O)Nc2cccc(-c3nc4ncccn4c3C)c2)c1 | 1%[59 µM] | nt | nt | nt | nt | 3%
CCOc1ccc(OCc2cccc(C(=O)Nc3ccc(CN4CCCCC4)cc3)c2)cc1 | 20µM* | -19% | 13µM* | 0% | -2 | -1%
Cc1ccc(C2C=C(c3ccc(F)cc3)Nc3nc(CCCO)nn32)cc1 (configuration not stated) | -41%[59 µM] | nt | nt | nt | nt | -5%
CC(=O)Nc1ccc(-c2csc(NC(=O)CCCc3cccs3)n2)cc1 | 7%[59 µM] | -2% | -31% | -3% | -5 | -1%
COc1cc(Cl)c(C)cc1NC(=O)Cn1c2ncccc2c(=O)n1-c1ccccc1 | 9%[59 µM] | nt | nt | nt | nt | 9%
CCSc1nnc(NC(=O)CSc2sc3c(O)cc(=O)[nH]c3c2C#N)s1 | ? | 12µM* | -29% | -9% | 0 | 16%
O=C(COc1ccc(Cl)cc1)N(Cc1ccco1)c1ccccn1 | 0%[59 µM] | nt | nt | nt | nt | 17%
CN1c2c(nc(N)[nH]c2=O)NCC1CNc1ccc(C(=O)NC(CCC(=O)O)C(=O)O)cc1 (configuration not stated) | 6%[12.7 µM] | nt | 8% | nt | nt | -1%
CCC(CC)C(=O)Nc1nnc(S(=O)(=O)N(C)c2cc(C)cc(C)c2)s1 | -36%[59 µM] | nt | nt | nt | nt | -10%
CC(C)C[C@H](NC(=O)[C@@H]1CCC(=O)N1)C(=O)N[C@@H](Cc1ccc(O)cc1)C(=O)N[C@@H](CCC(=O)O)C(=O)N[C@@H](CC(N)=O)C(=O)N[C@@H](CCCCN)C(=O)N1CCC[C@H]1C(=O)N[C@@H](CCCN=C(N)N)C(=O)N[C@@H](CCCN=C(N)N)C(=O)N1CCC[C@H]1C(=O)N[C@@H](Cc1ccc(O)cc1)C(=O)O | nt | nt | 15% | nt | nt | 1%
CN(C)c1ccc(CNC(=O)C2CCN(S(=O)(=O)c3cn(C)cn3)CC2)cc1 | -30%[12.7 µM] | nt | nt | nt | nt | 12%
CCOC(=O)C1CCN(C2=C(NS(=O)(=O)c3ccc(Cl)cc3)C(=O)c3ccccc3C2=O)CC1 | 4.5µM* | -28% | 6% | -2% | -1 | -15%
SMILES | G9a inh | PLK1 PBD inh | Sfp PPTase inh | Mm-Cpn inhibitor | CCT modulator | VDR inhibitor
O=[N+]([O-])c1ccc(Sc2ncccn2)c([N+](=O)[O-])c1 | nt | -11% | -16% | 2% | 0 | -7%
COC(=O)c1cc(NC(=O)c2ccc([N+](=O)[O-])cc2)c(=O)oc1C | ? | -6% | -15% | -7% | 0 | -9%
CCOc1ccc(NC(=O)c2c(NC(=O)c3ccccc3Br)sc3c2CCC(C)C3)cc1 (configuration not stated) | 27%[59 µM] | nt | nt | nt | nt | 40µM*
Cc1ccc(OCCN(C)C(=O)CC2C(=O)NCCN2CC(C)(C)C)cc1 (configuration not stated) | 50µM* | -7% | -5% | 0% | -3 | 5%
CC1CCCN(C(=O)/C(=C/c2ccco2)NC(=O)c2ccccc2)C1 (configuration not stated) | 45µM* | -13% | -18% | 1% | 2 | 17%
O=C(NC(c1ccccc1)c1ccccc1)c1ccccc1 | nt | 1% | nt | nt | -1 | 24%
O=C(O)CCNC(=O)/C(=C\c1ccco1)NC(=O)c1ccco1 | 22µM* | -9% | 79µM* | -1% | 0 | 12%
Cc1ccc(C(=O)N/C(=C/c2ccco2)C(=O)N2CCC(C)CC2)cc1 | 18µM* | -4% | 56µM* | 2% | -1 | -12%
CCOc1ccc(C2=NNC(c3cccnc3)=Nc3ccc(OC)cc32)cc1 | ? | -18% | -13% | -1% | -2 | 38%
COc1ccccc1/C=N/Nc1nc(C)cc(=O)[nH]1 | nt | -1% | nt | nt | 2 | nt
COc1cc(NC(=O)c2c(C)oc3ncnc(N4CCCCC4)c23)cc(OC)c1 | -7%[59 µM] | nt | nt | nt | nt | -7%
CC(C)[C@H]1COC(c2cccc([N+](=O)[O-])c2)=N1 | 14%[135 µM] | nt | 7% | nt | nt | 6%
COc1ccc(C2/C(=C(/O)c3ccc(C)cc3)C(=O)C(=O)N2c2ccccn2)cc1 (configuration not stated) | 45µM* | 2% | 7% | -6% | -2 | -17%
O=C(CSc1nc2scc(-c3ccccc3)c2c(=O)[nH]1)Nc1ccccc1 | nt | -5% | -10% | -7% | -1 | 5%
O=c1cc(-c2cccc(-c3ccc(C(F)(F)F)cc3)c2)c2cc3c(cc2o1)OCO3 | 67%[59 µM] | nt | -19% | nt | nt | -2%
FC(F)(F)c1cccc(N2CCN(c3nc4ccccc4n4cnnc34)CC2)c1 | 6%[59 µM] | nt | nt | nt | nt | -2%
COC(=O)c1ccc(C(=O)OC)c(NC(=O)N2CC3CCCN3c3ccccc32)c1 (configuration not stated) | 14µM* | nt | nt | nt | nt | 10%
Cc1ccc(CNc2ccc(N3CCOCC3)cc2)s1 | ? | -5% | -12% | -4% | 0 | 10%
COc1ccccc1OCCCC(=O)Nc1ccc(N2CCOCC2)cc1 | ? | -2% | -6% | -1% | -4 | -1%
Cc1nc(C(=O)N(C)C)nn1-c1ccc(Cl)cc1Cl | -36% | -8% | 16% | 2% | -4 | 3%
COc1ccc(NC(=O)c2c(NCc3ccc(N(C)C)cc3)sc3c2CCC3)cc1 | 11µM* | nt | nt | nt | nt | -6%
COc1ccc(NC(=O)CN(C)C(=O)/C=C/c2ccc(OCc3ccccc3)cc2)cc1 | 13% | 30µM* | 27% | 3% | 0 | -16%
O=S(=O)(NCc1ccccc1)NCc1ccccc1F | 8% | -5% | 5% | 2% | -52* | -1%
CCc1ccc(NC(=O)C(=O)NCC(c2ccc3c(c2)OCO3)N2CCN(C)CC2)cc1 (configuration not stated) | -1%[59 µM] | nt | nt | nt | nt | 5%
